From the supplement of paper PMC10941209
Values without a mark were called inactive.

The molecules below were run on Toxoplasma gondii RH 2F1 tachyzoites (intracellular in HFF) (assay: parasite survival relative to DMSO control; higher = less antiparasitic activity, active = 20 or less). Conditions: 1 µM; 72 h.
Summary of the method: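 Toxoplasma gondii RH-2F1 tachyzoites expressing β-galactosidase (5 × 10^3 per well) were used to infect HFF cells at 5 × 10^3 cells/well in 96-well plates for 3 h in D2 medium. Cells then received compound at 1 μM for 72 h at 37°C in 5% CO2, were lysed for 15 min, and were given CPRG, with absorbance at 570 nm read after 30 min. Survival denotes this signal as a percentage of DMSO-treated infected controls. Each value reflects 2 or more biological replicates.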

First: N[C@H](CCC(=O)N[C@@H](Cc1c[nH]c2ccccc12)C(=O)O)C(=O)O
Second: COc1ccc(C(C)(C)C)cc1NC(=O)C(=O)c1ccc(OCCN2CCOCC2)c2ccccc12
The parasite survival of the first is higher: 84.2% for the first, 45.8% for the second.

First: Oc1c(C(Nc2ccccn2)c2ccccc2)ccc2cccnc12 (centres undefined)
Second: COCCn1cnc2c(O)nc(Nc3ccccc3)nc21
The parasite survival of the first is lower: 23.6% for the first, 67% for the second.

Compared with `CC(C)c1cc2c(cc1S(=O)(=O)O)[C@@]1(C)CCC[C@@](C)(C(=O)O)[C@@H]1CC2`, `CCc1cc(Cc2cnc(N)nc2N)cc2c1N(C)CCC2C` (centres undefined) is lower in parasite survival: 74.6% for the first, 45.2% for the second.

Going from `[N-]=[N+]=N[C@H]1C[C@H](n2ccc(=O)[nH]c2=O)O[C@@H]1CO` to `CCOC(=O)/C=C/[C@H](C[C@@H]1CCNC1=O)NC(=O)[C@H](CC)n1cccc(NC(=O)c2cc(C)on2)c1=O`, the parasite survival falls from 73.1% to 63.3%.

Going from `CC(C)Cn1c(=O)n(C)c(=O)c2c(-c3cncn3C)n(Cc3cccc4ccccc34)nc21` to `CN1c2ccc(Cl)cc2N(c2ccccc2)C(=O)c2cn(Cc3ccc(CN4CCOCC4)cc3)nc21`, the parasite survival falls from 68.5% to 44%.

First: COc1ccc(NC(=O)CC2Sc3ncnn3C2=O)cc1 (centres undefined)
Second: CC[C@@]1(O)C(=O)OCc2c1cc1n(c2=O)Cc2cc3c([N+](=O)[O-])cccc3nc2-1
The parasite survival of the first is lower: 22.1% for the first, 57.5% for the second.

For `O=c1nc(N2CCN(CC3CCCCC3)CC2)sc2c([N+](=O)[O-])cc(C(F)(F)F)cc12`, the parasite survival was 43.6%.

With `c1ccc(-c2nnc3c4ccccc4c(N4CCNCC4)nn23)cc1` the parasite survival was 11.3% (active).
